SMILES strings stand for the structures. Where “and” joins values, the source holds several entries; their conditions need not be identical. Identical values can stand only once. Calls of active or inactive are those of the source.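 Rule for the calls, unless noted: active = compounds lowering colon cancer cell viability after pretreatment blocking the GSK3B kinase; inactive = the rest.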

Test [1] is described as follows: Wnt pathway potentiators raising nuclear beta-catenin – imaging, WNT3A-conditioned medium, mouse C2C12, NPC library, primary screen (AID 1117326; in the data active = nuclear beta-catenin stimulation mostly above about 4.2%, no sharp cut-off; inactive = mostly below about 10%). Conditions: stronger effect = higher value.
Test [2] is described as follows: stimulators of insulin release from INS-1E, primary screen, cell-based, 5 mM glucose, NPC library (AID 1117329;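 active = compound raises insulin release from rat beta cells at 5 mM glucose, no numeric limit stated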). Conditions: rat INS-1E insulin secretion, at 10 µM, stronger effect = higher value.
Test [3] in a line: growth inhibition of GSK3B-pretreated HCT116 cells – cell-based, CellTiter-Glo, 0.2 to 20 µM (AID 1117336). Conditions: HCT116 viability after GSK3B inhibitor, at 20 µM, stronger effect = higher value. For orientation: Cellular ATP, detected with luciferase, serves as a proxy for viable cell number.
The nature of test [4]: inhibition of endothelial tube formation, primary screen, imaging, VEGF stimulated, CD31 staining, tube area, NPC library (AID 1117340;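 active = compound that reduces growth-factor-driven endothelial tube area in a mixed cell culture, no cutoff stated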). Conditions: VEGF-stimulated ADSC/ECFC co-culture, at 10 µM, stronger effect = higher value.
Test [5] is described as follows: GLP1 release stimulators, primary, NCI-H716, NPC library (AID 1117341;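 active = compound raises GLP1 secretion from the human gut endocrine cells, with no numeric limit stated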). Conditions: NCI-H716 cells, at 10 µM, stronger effect = higher value.
Test [6] can be described thus: HCT116 colon cancer cell growth inhibition, primary screen, CellTiter-Glo luminescence, NPC library (AID 1117342;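 active = compounds that lower survival of HCT116 colon cancer cells in the luminescence readout, no numeric limit stated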). To be noted: at 20 µM (top of the series).
Test [7] can be described thus: reduced SW480 viability measured with CellTiter-Glo, NPC library, primary (AID 1117343;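 active = compounds that lower viability of the colon cancer cells in the luminescence readout, with no numeric limit stated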). To be noted: CellTiter-Glo luminescence; at 20 µM (top of the series) unless noted.
Test [8] is described as follows: NPC library primary testing for decreased DLD-1 cell viability via CellTiter-Glo (AID 1117346;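 active = compounds that lower survival of DLD-1 colon cancer cells in the luminescence readout, no cutoff given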). To be noted: DLD-1 viability, CellTiter-Glo luminescence; at 20 µM (top of the series).
Test [9] in a line: EMT-state selective cytotoxicity in co-culture – imaging, PC-3E GFP, TEM4-18 mCherry, primary screen (AID 1345086;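 active = compounds killing one labelled cell type while sparing the other, by normalised counts and ratio limits, not self-fluorescent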;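 for all read-outs here: cells exposed to compound for 72 h before imaging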;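 for red/green cell ratio (normalised): normalised mesenchymal count divided by normalised epithelial count so high means epithelial killing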). To be noted: PC-3E GFP / TEM4-18 mCherry co-culture, imaging cell counts, at 1 µM; for red/green cell ratio (normalised): actives lie on both sides, counts scaled to control wells, 1 = unselective.
A short description of test [10]: viability loss with induced miR-34 in A549 – imaging, A549 dox-inducible miR-34, nuclei and caspase counts, primary screen (AID 1347080;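 active = compounds whose cell count with miR-34 switched on is under 0.7 times the count with it off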). To be noted: A549 miR-34 inducible, Hoechst nuclei count, 48 h.
Test [11] addresses NAD(+) hydrolase SARM1 (Homo sapiens) (UniProt Q6SZW1). Briefly: blocking NAD cleavage by SARM1 SAM-TIR – cell lysate, NAD-Glo luminescence (AID 1508614;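 active = compound whose remaining NAD level is above about 45 nM, limit read from the data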;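 note: higher remaining NAD means stronger inhibition of SARM1 NADase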). To be noted: SAM-TIR HEK293T lysate NADase, at 1 µM, stronger effect = higher value.
Test [12] is described as follows: compounds altering viability of human ES cells (AID 493140; call rule not given here;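 note: cells exposed to compounds for four days before counting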). To be noted: human embryonic stem cell survival screen; stronger effect = higher value.
The nature of test [13]: P. berghei load reduction in hepatocytes – cell-based, HepG2, luciferase luminescence, HepG2 viability, primary screen (AID 624349; in the data active = parasite load remaining mostly below about 12%, no sharp cut-off; inactive = mostly above about 10%;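 note: 100% = mean of DMSO negative control wells on the same plate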). Conditions: P. berghei liver stage in HepG2, luciferase luminescence, concentration not given here; parasite load remaining: stronger effect = lower value; viability: measured here: HepG2 viability without parasites.
Test [14] can be described thus: MELAS cybrid and Rieske KO viability enhancers – cell-based, MELAS cybrids, Rieske KO mouse fibroblasts, CellTiter-Glo, primary screen (AID 1508586;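 active = mean z-score across replicates of 1.96 or higher in either the MELAS or the Rieske mutant cell line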;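 note: z relative to plate mean and SD of compound and empty wells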). Conditions: low glucose.
Where [15] appears, read: measured here: epithelial PC-3E GFP cell survival.
[16] abbreviates: measured here: mesenchymal TEM4-18 mCherry cell survival.
Where [17] appears, read: stronger effect = lower value, cell number ratio, induced over uninduced.
Where [18] appears, read: measured here: relative caspase fold change +Dox/-Dox.
[19] abbreviates: measured here: total cells with miR-34 induction, stronger effect = lower value.
Setting [20] is: measured here: total cells without miR-34 induction.
The mark [21] stands for this setting: MELAS cybrid survival, CellTiter-Glo 48 h, stronger effect = higher value.
[22] abbreviates: Rieske KO mouse fibroblast survival, CellTiter-Glo 72 h.

NAD(+) hydrolase SARM1 (Homo sapiens), sequence (Q6SZW1 whole entry, looked up): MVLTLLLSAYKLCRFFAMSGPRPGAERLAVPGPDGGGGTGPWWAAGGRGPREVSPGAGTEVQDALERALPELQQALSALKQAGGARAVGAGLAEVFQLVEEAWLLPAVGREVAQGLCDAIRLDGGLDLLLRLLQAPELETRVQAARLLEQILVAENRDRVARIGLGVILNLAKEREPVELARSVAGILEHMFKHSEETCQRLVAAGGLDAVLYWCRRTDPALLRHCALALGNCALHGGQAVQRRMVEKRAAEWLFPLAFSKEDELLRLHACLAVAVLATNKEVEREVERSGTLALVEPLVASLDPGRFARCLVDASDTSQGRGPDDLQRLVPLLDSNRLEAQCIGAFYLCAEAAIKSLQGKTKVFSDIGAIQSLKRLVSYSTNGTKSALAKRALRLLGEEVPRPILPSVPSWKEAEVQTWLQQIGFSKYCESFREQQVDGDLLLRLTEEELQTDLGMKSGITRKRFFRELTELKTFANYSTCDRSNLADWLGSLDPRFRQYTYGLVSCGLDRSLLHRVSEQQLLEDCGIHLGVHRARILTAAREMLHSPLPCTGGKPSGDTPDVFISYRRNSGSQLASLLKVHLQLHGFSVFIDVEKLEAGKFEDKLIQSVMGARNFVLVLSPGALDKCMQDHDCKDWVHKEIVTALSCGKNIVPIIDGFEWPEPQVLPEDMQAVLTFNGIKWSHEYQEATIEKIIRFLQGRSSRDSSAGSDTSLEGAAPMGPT

On to `O=S(=O)(O)CCCS(=O)(=O)O`, for which the nuclear beta-catenin stimulation in test [1] (at 10 µM) was -2.1% (inactive); in test [1] (stimulation, at 2 µM), -0.3%. In addition, the insulin secretion stimulation in test [2] was 2.9% (inactive). The viability decrease in [3] is -15.7% (inactive). Further, the tube area decrease in test [4] is -1.1% (inactive). Besides, in test [5], the GLP1 secretion stimulation is -2.7% (inactive). In addition, in test [6], the inhibition of viability was -1.7% (inactive). Also, the viability decrease (inhibition) in test [7] was -9.3% (inactive); in test [8], -13.5% (inactive). For the same compound, in test [9], the red/green cell ratio (normalised) was 0.74 (inactive). Moreover, the normalised cell number in test [9] (setting [15]) is 1.27; in test [9] (setting [16]), 0.94. Further, the fold change is 0.939 (inactive) in test [10] (setting [17]) and 1.14 in [10] (setting [18]). Moreover, the cell count turned out to be 9300 in test [10] (setting [19]) and 9900 in test [10] (setting [20]). Besides, the remaining NAD in test [11] was 10 nM (inactive).

For `S=C=Nc1ccc(N=C=S)cc1`, the nuclear beta-catenin stimulation in test [1] (at 10 µM) was 16.4% (inactive); in [1] (stimulation, at 2 µM), -0.1%. In test [2], the insulin secretion stimulation is 3.2% (inactive). Moreover, the viability decrease in [3] was 77.2% (active). Further, the tube area decrease in test [4] was 100% (active). For the same compound, the GLP1 secretion stimulation in [5] was -3.9% (inactive). Further, in test [6], the inhibition of viability is 57% (active). Further, the results for the viability decrease (inhibition) in test [7] and in [8] were 73.5% (active) and 81.3% (active), respectively. In [9], the red/green cell ratio (normalised) is 0.76 (inactive). Also, the normalised cell number in test [9] (setting [15]) was 1.12; in test [9] (setting [16]), 0.86. Besides, the fold change in test [10] (setting [17]) was 0.826 (inactive); in test [10] (setting [18]), 1.4. Further, the cell count in [10] (setting [19]) was 7160; in test [10] (setting [20]) it was 8680. In addition, in [11], the remaining NAD is 10 nM (inactive).

One may read the viability as a per cent measure of how many cells are alive, often set against a control. In the case of `Cc1c(N)c(=O)n(-c2ccccc2)n1C`, in [12], the survival is 19.6 (inactive). For the same compound, the parasite load remaining in [13] is 27.9% (inactive) and 86.5% (inactive) and 114% (inactive). Also, the viability in test [13] was 47% and 66.5% and 89.3%. The nuclear beta-catenin stimulation in test [1] (at 10 µM) is 1.1% (inactive); in test [1] (stimulation, at 2 µM), 1.8%. Besides, the insulin secretion stimulation in test [2] is -0.3% (inactive). Moreover, the viability decrease in test [3] is -9.25% (inactive). Besides, the tube area decrease in test [4] is -13.4% (inactive). For the same compound, in test [5], the GLP1 secretion stimulation was 1.1% (inactive). Also, in test [6], the inhibition of viability is -5.1% (inactive). Moreover, the viability decrease (inhibition) in test [7] is 45.9% (inactive); in test [8] it was 10.9% (inactive). Besides, the red/green cell ratio (normalised) in [9] was 0.99 (inactive). In addition, the normalised cell number stood at 1.14 in test [9] (setting [15]) and 1.13 in test [9] (setting [16]). In addition, the fold change in test [10] (setting [17]) was 0.844 (inactive); in [10] (setting [18]), 1.06. The cell count came out at 8260 in test [10] (setting [19]) and 9790 in test [10] (setting [20]). The results for the z-score in test [14] (setting [21]) and in [14] (setting [22]) were -0.073 (inactive) and -0.119, respectively.

For the compound `Cc1c(F)c(N2CCNC(C)C2)cc2c1c(=O)c(C(=O)O)cn2C1CC1` (configuration not stated), the nuclear beta-catenin stimulation in test [1] (at 10 µM) was 0.7% (inactive); in test [1] (stimulation, at 2 µM), -0.2%. In addition, the insulin secretion stimulation in test [2] is 1.15% (inactive). Further, in [3], the viability decrease is 57.3% (active). Besides, in test [4], the tube area decrease was -1% (inactive). In test [5], the GLP1 secretion stimulation is -0.4% (inactive). Besides, the inhibition of viability in [6] was 39.5% (inactive). In addition, the viability decrease (inhibition) in test [7] is 0% (inactive); in test [8], -10.1% (inactive). Also, the red/green cell ratio (normalised) in [9] was 1 (inactive). Besides, the normalised cell number in test [9] (setting [15]) worked out at 1.13; in [9] (setting [16]), 1.12. The z-score in [14] (setting [21]) is 0.28 (inactive); in test [14] (setting [22]) it was -0.0779.

With `O=C(CCCl)NCc1ccccc1`, the nuclear beta-catenin stimulation in [1] (at 10 µM) is 0.5% (inactive); in test [1] (stimulation, at 2 µM), 8.3%. In addition, in test [2], the insulin secretion stimulation is 1.8% (inactive). In addition, in test [3], the viability decrease is 0.2% (inactive). The tube area decrease in test [4] was -9.5% (inactive). For the same compound, the GLP1 secretion stimulation in test [5] is -0.7% (inactive). The inhibition of viability in [6] was 5% (inactive). Moreover, the viability decrease (inhibition) is 0.6% (inactive) in test [7] and 14.6% (inactive) in [8]. In addition, the red/green cell ratio (normalised) in [9] was 0.95 (inactive). Also, the normalised cell number in test [9] (setting [15]) came to 1.13; in test [9] (setting [16]) it was 1.07. In addition, the remaining NAD in test [11] is 10 nM (inactive).

(Values after PubChem BioAssay.)
